In PubChem BioAssay one finds composite Z-score data, which are given here for 36 compounds.

Each structure is given as a SMILES string. Activity calls are given as the source filed them.

The nature of this assay: probe aXIP binding to arrayed compounds – biochemical, NeuroSMM set, 635/667 nm fluorescence, primary screen (AID 1119).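 Further: probe is the protein aXip251-270 applied at 1 µg/mL to compound-printed slides; binding of probe to printed compounds measured as 667 nm fluorescence plus signal to noise.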 As to conditions: small-molecule microarray, higher = more signal, called active from +8 up or from −8 down.
Turning to `COC(=O)[C@@]1(Cc2ccc(OC)cc2)[C@@H]2[C@@H](CC(=O)[C@H]2CC(=O)C(=O)N(C)C)CN1C(=O)c1ccccc1`, the composite Z-score is 0.289 (inactive).

Regarding `COC(=O)C(CC#Cc1ccc2c(c1)[C@]1(C(=O)N2)[C@H](C(=O)N2CCCCCCC2)[C@H]2C(=O)O[C@H](c3ccccc3)[C@H](c3ccccc3)N2[C@@H]1c1ccc(OCCO)cc1)C(=O)OC`, the composite Z-score is 10.3 (active).

`COc1ccc(CCNC(=O)[C@@]2(c3ccc([N+](=O)[O-])cc3)CC(=O)N(C3CCCCC3)[C@@H]2c2ccc(CO)cc2I)cc1`: the composite Z-score was 0.931 (inactive).

For `COc1c(C)cc(-c2cc3c(c(CCc4ccccc4)n2)[Si](C(C)C)(C(C)C)O[C@H]3c2ccccc2)cc1C`, the composite Z-score was 0.123 (inactive).

For `CCCCC(=C=CC[C@@H](O)c1ccccc1OCCO)C[C@@H](O)c1ccccn1`, the composite Z-score was 0.504 (inactive).

With `[N-]=[N+]=NCc1ccccc1C[C@]1(C(=O)N2CCCCC2)COC(c2ccc(OCCCO)cc2)=N1`, the composite Z-score was -0.838 (inactive).

Consider `COc1cccc(C)c1NC(=O)O[C@H]1[C@H](OC(=O)Nc2ccccc2-c2ccccc2)[C@@H](OC(=O)Nc2ccccc2-c2ccccc2)[C@@H](OC)O[C@@H]1CO`, for which the composite Z-score is 0.694 (inactive).

Regarding `O=C1C2C=CC(C(O)c3ccccn3)N(Nc3ccc([N+](=O)[O-])cc3)C2C(=O)N1c1ccccc1` (stereo unspecified), the composite Z-score is 0.0129 (inactive).

In the case of `CCOC(=O)C1=C[C@@H](C(C)(C)C)N(S(=O)(=O)c2ccc(C)cc2)[C@H]1c1ccc(OC)cc1`, the composite Z-score was -0.244 (inactive).

For `O=C1NC(=O)C2C1C=CC(C(O)C(c1ccccc1)c1ccccc1)N2Nc1ccccn1` (stereo unspecified), the composite Z-score was -0.212 (inactive).

Consider `CCCCCCc1nc(-c2ccc(OC)nc2)c(C)c2c1[Si](C(C)C)(C(C)C)OC2`, for which the composite Z-score is 0.268 (inactive).

Take `CC(C)Cc1ccc(CN2CC[C@@H](NC(=O)c3ccccc3)C2)cc1`: the composite Z-score was 0.196 (inactive).

Regarding `COCCOC(=O)N1C(=O)[C@@]2(c3cc(C#CC4=CCCCC4)ccc31)[C@H](c1ccc(O)cc1)N1[C@H](c3ccccc3)[C@H](c3ccccc3)OC(=O)[C@H]1[C@@H]2C(=O)N1CCc2cc(OC)c(OC)cc2C1`, the composite Z-score is -0.007 (inactive).

On to `Cc1ccc(S(=O)(=O)N2[C@@H](c3ccccc3)C(C(=O)O)=CC[C@H]2c2ccc(F)cc2)cc1`, for which the composite Z-score was 0.615 (inactive).

Consider `COc1ccc([Si](C)(C)[C@H]2[C@H](CC(=O)N3CCC[C@H]3CO)O[C@@]3(C(=O)N(Cc4cccc(N5CCCCC5=O)c4)c4ccccc43)[C@@H]2C)cc1`, for which the composite Z-score is 0.433 (inactive).

In the case of `[N-]=[N+]=Nc1ccccc1C[C@@]1(C(=O)NCc2ccccc2)N=C(c2ccc(OCCCO)cc2)O[C@@H]1c1ccccc1`, the composite Z-score is 0.157 (inactive).

Take `[N-]=[N+]=NCc1ccccc1[C@H]1OC(c2ccc(OCCCO)cc2)=N[C@@]1(CCS(=O)(=O)c1ccccc1)C(=O)O`: the composite Z-score was 0.177 (inactive).

With `CCOC(=O)C[C@H]1[C@H](OC(=O)c2cc3ccccc3oc2=O)[C@@H](NC(=O)Cc2ccc(OC)cc2)c2cc(OCCCO)ccc2N1C(=O)Cc1ccc(OC)cc1`, the composite Z-score is 0.594 (inactive).

As to `C=C(C(=O)CC[C@@H](OC(=O)c1ccccc1-c1ccccc1C(=O)O)c1cccc(OCCO)c1)C(C)C`, the composite Z-score is -0.88 (inactive).

Turning to `COC(=O)[C@@]1(Cc2ccc(F)cc2)[C@@H]2C(=CC(=O)[C@H]2CC(=O)C(=O)N2CCCC2)CN1C(=O)c1ccccc1`, the composite Z-score was -0.131 (inactive).

Take `CC(C)(C)OC(=O)CC[C@]1(C(N)=O)N=C(c2ccc(OCCCO)cc2)O[C@H]1c1ccccc1N=[N+]=[N-]`: the composite Z-score was 0.59 (inactive).

Turning to `COc1ccc([Si](C)(C)[C@@H]2[C@@H](CC(=O)N3CCC[C@H]3CO)O[C@]3(C(=O)N(Cc4cccc(N5C(=O)c6cccc7cccc5c67)c4)c4ccccc43)[C@H]2C)cc1`, the composite Z-score was 0.681 (inactive).

For the compound `COC(=O)C(CC#Cc1ccc2c(c1)[C@]1(C(=O)N2)[C@H](c2ccccc2OCCO)N2[C@H](c3ccccc3)[C@H](c3ccccc3)OC(=O)[C@H]2[C@@H]1C(=O)N1CCN(c2ncccn2)CC1)C(=O)OC`, the composite Z-score is 0.156 (inactive).

On to `COc1ccc(C(=O)Nc2ccc(CN3C(=O)[C@]4(O[C@H](CC(=O)N(CCO)Cc5ccccc5)[C@@H]([Si](C)(C)c5ccc(OC)cc5)[C@@H]4C)c4ccccc43)cc2)cc1`, for which the composite Z-score is -0.21 (inactive).

`COCCOC(=O)N1C(=O)[C@@]2(c3cc(C#CCCO)ccc31)[C@H](c1ccc(O)cc1)N1[C@H](c3ccccc3)[C@H](c3ccccc3)OC(=O)[C@H]1[C@@H]2C(=O)NC[C@H](O)c1ccccc1`: the composite Z-score is 0.406 (inactive).

Consider `COc1ccc(NN2C(C(O)c3ccccc3)C=CC3C(=O)N(C4CCCCC4)C(=O)C32)cc1` (stereo unspecified), for which the composite Z-score was 0.38 (inactive).

On to `COc1ccc([Si](C)(C)[C@H]2[C@H](CC(=O)N(CCO)Cc3ccccc3)O[C@@]3(C(=O)N(Cc4ccc(N5C(=O)c6cccc7cccc5c67)cc4)c4ccccc43)[C@@H]2C)cc1`, for which the composite Z-score is 0.0959 (inactive).

Consider `COc1ccc([Si](C)(C)[C@H]2[C@H](CC(=O)N3CCC[C@H]3CO)O[C@@]3(C(=O)N(C)c4c(Br)cc(C)cc43)[C@@H]2C)cc1`, for which the composite Z-score was 3.93 (inactive).

In the case of `COCCOC(=O)N1C(=O)[C@@]2(c3cc(C#CCCO)ccc31)[C@H](C(=O)N1CCN(c3ncccn3)CC1)[C@H]1C(=O)O[C@H](c3ccccc3)[C@H](c3ccccc3)N1[C@@H]2c1ccc(OCCO)cc1`, the composite Z-score was -0.265 (inactive).

On to `COc1ccc([Si](C)(C)[C@H]2[C@H](CCO)O[C@@]3(C(=O)N(Cc4ccccc4)c4ccc(NC(=O)[C@H](C)O)cc43)[C@@H]2C)cc1`, for which the composite Z-score was 0.393 (inactive).

On to `COc1cc(CO)cc(I)c1O[C@H]1C=C(C(=O)NCCO)C[C@@H](N(CCN2CCOCC2)C(=O)C2CCCO2)[C@@H]1O` (stereo partly specified), for which the composite Z-score is 0.204 (inactive).

With `O=C(c1ccccc1)N1Cc2ccccc2C[C@@]2(N=C(c3ccc(OCCCO)cc3)O[C@H]2c2ccccc2)C1=O`, the composite Z-score is 1.71 (inactive).

With `COCCCNC(=O)[C@@]1(Cc2ccccc2I)c2ccccc2C(=O)N(Cc2ccccc2OC)[C@H]1c1ccc(CO)cc1`, the composite Z-score was 0.0679 (inactive).

With `CN(C)C(=O)[C@]1(CCS(=O)(=O)c2ccccc2)N=C(c2ccc(OCCCO)cc2)O[C@@H]1c1ccccc1CN=[N+]=[N-]`, the composite Z-score is 0.581 (inactive).

Consider `C=CCC(OC(C)=O)[C@@H]1[C@@H](N(Cc2ccc(-c3ccccc3)cc2)C(=O)Cc2ccc(OC)cc2)c2cc(OCCCO)ccc2N1C(=O)c1ccc2ccccc2c1` (stereo partly specified), for which the composite Z-score was -0.0949 (inactive).

In the case of `COc1cccc(C)c1NC(=O)O[C@H]1[C@H](OC(=O)Nc2ccccc2)[C@@H](OC(=O)Nc2ccccc2)[C@@H](OC)O[C@@H]1CO`, the composite Z-score was -0.376 (inactive).
